Screening results (PubChem)
HP1b binding inh = inhibitors of HP1-beta chromodomain binding to methylated histone tails; P83916; AlphaScreen HP1-beta / biotin-H3K9me3 peptide binding; Potency, µM (series often up to 114 µM), for the others: top-dose activity change, negative = inhibition, most hits filed as inhibitors; actives 0.56% (n = 390,000); AID 540317; also: potency is read from the fitted curve at half-maximal effect; nearly all actives have a fitted effect of over 70% in size
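AlphaScreen: HP1-beta (50 nM) preformed 30 min with biotin-H3(1-18)K9me3 peptide (50 nM) in PBS pH 7.4, 0.01% Tween-20. Compound added for 30 min at RT, then streptavidin donor/nickel chelate acceptor beads (10 ug/mL) for 30 min.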
Six1-Eya2 inh = Six1/Eya2 interaction inhibition | Q15475+O00167 | AlphaScreen GST-Six1/His-Eya2 binding, biochemical; active compounds read low | activity change, % (no concentration beside the values) | actives 0.56% (n = 360,000); in the data active = activity change below about -65%; inconclusive = mostly about -30% to -63%; also: % is scaled to controls: 0 for no effect and ±100 for the full control effect
Target sequence (O00167 whole entry, looked up): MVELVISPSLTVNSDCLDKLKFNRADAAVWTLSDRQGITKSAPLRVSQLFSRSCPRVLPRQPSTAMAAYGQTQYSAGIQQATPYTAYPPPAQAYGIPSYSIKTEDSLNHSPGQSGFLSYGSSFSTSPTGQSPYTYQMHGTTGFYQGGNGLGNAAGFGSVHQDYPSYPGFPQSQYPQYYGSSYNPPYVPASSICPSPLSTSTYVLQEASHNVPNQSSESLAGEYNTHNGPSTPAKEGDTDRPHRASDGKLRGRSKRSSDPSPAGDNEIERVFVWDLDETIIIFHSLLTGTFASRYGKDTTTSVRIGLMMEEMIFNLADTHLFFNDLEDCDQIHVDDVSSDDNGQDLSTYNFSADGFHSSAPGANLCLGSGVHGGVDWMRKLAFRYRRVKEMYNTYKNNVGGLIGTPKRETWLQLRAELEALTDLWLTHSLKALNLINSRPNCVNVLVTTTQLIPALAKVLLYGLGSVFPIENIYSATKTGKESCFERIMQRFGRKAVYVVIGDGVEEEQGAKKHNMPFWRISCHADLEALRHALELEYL
Target sequence (Q15475 whole entry, looked up): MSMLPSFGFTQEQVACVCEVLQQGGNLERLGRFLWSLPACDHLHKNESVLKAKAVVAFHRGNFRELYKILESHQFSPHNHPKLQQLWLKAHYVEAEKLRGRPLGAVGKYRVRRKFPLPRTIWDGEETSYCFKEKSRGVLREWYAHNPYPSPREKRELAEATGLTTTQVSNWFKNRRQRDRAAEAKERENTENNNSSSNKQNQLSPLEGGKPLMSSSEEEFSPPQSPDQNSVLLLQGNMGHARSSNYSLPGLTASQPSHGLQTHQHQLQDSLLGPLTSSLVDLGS
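AlphaScreen luminescence read after one hour at 37 °C in darkness. Pin-transferred compounds met GST-Six1 and His-Eya2 protein (5X stock 250 nM/500 nM) plus glutathione donor and Ni-chelate acceptor beads (5X, 50 ug/mL).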
G9a inh = blocks human histone lysine methyltransferase G9a; G9a H3K9 monomethylation, AlphaScreen, 2 h; actives 8.8% (n = 350,000); Potency, µM (highest dose often 102 µM), for inactives: at the top dose activity, negative = inhibition, hits mostly inhibitors; also: potency is read from the fitted curve at half-maximal effect; % is scaled to controls: 0 for no effect and ±100 for the full control effect; nearly all actives have a fitted effect of over 75% in size
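G9a (20 nM) was preincubated 15 min with compound, then reacted 2 h at room temperature with 500 nM biotin-H3K9 peptide and 20 µM SAM. Monomethyl-H3K9 detected by AlphaScreen using anti-H3K9me1 antibody.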
JMJD2A Tudor inh = blocks the human JMJD2A Tudor domain | O75164 | AlphaScreen JMJD2A-Tudor / H3K4me3 peptide binding | Potency, µM (top dose mostly 114 µM), without a hit: at the highest dose activity change, negative = inhibition, most hits filed as inhibitors | actives 4.4% (n = 390,000) | AID 504339; also: potency is read from the fitted curve at half-maximal effect; % is scaled to controls: 0 for no effect and ±100 for the full control effect; nearly all actives have a fitted effect of over 50% in size
CtBP-E1A blk = blocks the CtBP interaction with E1A. AlphaScreen GST-E1A/His-CtBP binding, 1536-well; active compounds read low. activity change, % (test concentration not listed). AID 651724. actives 0.49% (n = 340,000); in the data active = activity change below about -65%; inconclusive = mostly about -30% to -63%; also: % is scaled to controls: 0 for no effect and ±100 for the full control effect
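Protein mix (5X: 125 nM each GST-E1A, His-CtBP) was incubated with pinned compound 2 h at 37 deg C in dark, in 50 mM Tris pH 8.0 buffer with 300 mM NaCl. Glutathione donor and nickel acceptor beads followed; AlphaScreen signal read after 1 h.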
BAZ2B block = blocks human BAZ2B; Potency, µM (series often up to 114 µM), inactives show at the highest dose activity change, negative = inhibition, actives largely listed as inhibitors; AlphaScreen BAZ2B-H3K14Ac peptide displacement; AID 504333; actives 4.4% (n = 360,000); Q9UIF8; also: potency is read from the fitted curve at half-maximal effect; % is scaled to controls: 0 for no effect and ±100 for the full control effect; nearly all actives have a fitted effect of over 60% in size
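Complex of BAZ2B and biotin-H3K14Ac (50 nM apiece) forms over 30 min at RT, then faces library compounds up to 110 uM for another 30 min; AlphaScreen beads added, 20 min dark incubation, luminescence read.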
The depositor's hits bear a star; u = inconclusive; x = not tested or not shown; [ ] = remark or other dose. Hits are enriched below; roughly 10% of the tested compounds scored in any of these assays. Unless noted, calls follow the shape of the dose curve; as a rule, active = well fitted inhibition curve with a large enough effect; inconclusive = small, poorly fitted or top-dose-only effect; inactive = no such curve, though single readings can be large or run the other way.

SMILES	HP1b binding inh	Six1-Eya2 inh	G9a inh	JMJD2A Tudor inh	CtBP-E1A blk	BAZ2B block
c1ccc(-c2nc(NCc3ccco3)c3ccccc3n2)nc1	25%	-81*	u	-34%[11.4 µM]	-81*	45µM*
CN1CCc2c(sc3c2c(=O)n(-c2ccccc2)c2nnc(SCc4ccccc4)n32)C1	23%	1	u	89µM*	1	-20%
COc1cccc(CNC(=O)Cn2ncn3nc(-c4cccs4)cc3c2=O)c1OC	23%	x	u	-3%	x	-15%
COc1ccc(C2=Nn3c(nnc3-c3ccccc3O)SC2)c(OC)c1	x	x	x	-29%	x	x
COc1ccccc1C(C(=O)c1ccccc1)c1ccc(O)cc1 (stereo not drawn)	x	-10	x	x	-10	x
Cc1ccc(CC(=O)NCCc2ccc(S(N)(=O)=O)cc2)cc1	13%	12	-10%[59 µM]	-1%	x	-3%
CCOC(=O)N(C)c1c(CC)nc2c(OCc3ccc(S(C)(=O)=O)cc3)cccn12	x	-3	x	x	1	x
COc1ccc(NC2C[C@H]3CCCC(=O)N4CC[C@@H](C2)[C@@H]34)cc1 (stereo partly drawn)	x	x	40µM*	x	x	x
CCOc1ccc(Nc2nc(N)c([N+](=O)[O-])c(N3CCN(C)CC3)n2)cc1	16%	7	79µM*	-25%	14	u
Cc1ccc(-c2ccccc2NC(=O)C2C3C=CC(C3)C2C(=O)O)o1 (stereo not drawn)	-7%	-2	u	-31%	-2	56µM*
Cc1c(C(=O)Nc2ccccc2[N+](=O)[O-])csc1-c1ccccc1	28µM*	u	25µM*	u	u	11µM*
Oc1ccc(/C=N/Nc2cccc3cccnc23)c(O)c1	-11%	-24	5.6µM*	u	7	-10%
COCCN(C(=O)CSc1nc2ccc(C)cc2[nH]1)c1c(N)n(Cc2ccccc2)c(=O)[nH]c1=O	22%	4	u	-16%	2	-8%
Cc1c(C)c(C)c(CN2CCSCC2)c(C)c1C	38%	-11	2%	1%	3	-11%
O=C1CCc2cc([S+](=O)([O-])Nc3ccc(N[S+](=O)([O-])c4ccc5c(c4)CCC(=O)N5)cc3)ccc2N1	x	x	x	-6%	x	x
CC(C)/C(=N\NS(=O)(=O)c1ccc(Br)cc1)c1cccs1	-7%	17	u	50µM*	6	-23%
Cc1ccc(C)c(NC(=O)CN2C(=O)COc3ccc(Cl)cc32)c1	48%	x	28%[59 µM]	5%	x	5%
CC12CN3CC(C)(CN(C1)C3c1ccc3ccccc3c1O)C2=O (stereo not drawn)	32%	-2	1.6µM*	u	3	-10%
FC(F)(F)C(F)(F)C(F)(F)C(F)(F)C(F)(F)F	x	x	1%[12.7 µM]	x	x	x
Cc1ncoc1C(=O)Nc1ncc([N+](=O)[O-])s1	u	-20	4.5µM*	40µM*	0	u
Cc1cc(C)cc(NC(=O)Cc2ccc(-n3cccc3)cc2)c1	28%	0	20%	11%[57.1 µM]	-3	-9%
CC(NC(=O)c1cc(-c2ccncc2)nc2ccc(Br)cc12)C1CCCO1 (stereo not drawn)	16%	8	93%	-16%	16	0%
CC(NC(=O)CCCC1=NS(=O)(=O)c2ccccc2N1)c1ccccc1 (stereo not drawn)	28%	x	4%[59 µM]	-11%	x	2%
CCOC(=O)C1CCCN(C(=O)COC(=O)c2ccc(C#N)cc2)C1 (stereo not drawn)	22%	-3	u	8%	-1	-9%
COc1ccc(C2C(C(=O)c3sc(C)nc3C)=C(O)C(=O)N2CCN(C)C)cc1OC (stereo not drawn)	53%	-12	-27%[12.7 µM]	-9%	-1	4%
SMILES	HP1b binding inh	Six1-Eya2 inh	G9a inh	JMJD2A Tudor inh	CtBP-E1A blk	BAZ2B block
[O-]/C(=C(\C(=S)Nc1ccc(Cl)cc1)[n+]1ccccc1)c1ccc(OC(F)F)cc1	-18%	-8	11µM*	u	-2	u
Cc1c(C(=O)Nc2ccc(C(=O)O)cc2)nnn1-c1ccccc1	9%	x	-6%[59 µM]	u	x	3%
Cc1ccc(CN2CCN(/N=C\C(Br)=C\c3ccccc3)CC2)cc1	u	-12	u	45µM*	-18	u
Cn1ccc2cc3c(cc21)CCN3C(=O)Nc1cccnc1	-28%	-6	9.5µM*	79µM*	-20	u
O=[N+]([O-])c1cccc(-c2ccc(C(=S)N3CCN(c4ccccc4)CC3)o2)c1	u	u	3.5µM*	u	u	u
CC(C)CNc1cc(N2CCCC2)ccc1[N+](=O)[O-]	-28%	u	11µM*	u	7	u
COc1ccccc1NC(=S)NCc1ccc(S(N)(=O)=O)cc1	17%	2	u	0%	-16	7%
Clc1ccc(/C=N/N2CCN(Cc3ccccc3Cl)CC2)cc1	-10%	u	u	45µM*	-25	35µM*
Cc1cc2ccccc2n1CCNC(=O)c1ccc(Br)cc1	11%	x	-27%[59 µM]	-30%	x	-15%
CCOC(=O)N1CCC(NC(=S)Nc2ccc3nc(N4CCN(CC)CC4)cc(C)c3c2)CC1	16%	-3	25µM*	-18%[11.4 µM]	-12	u
CNC(=S)N(CCCO)Cc1cc2cc3c(cc2[nH]c1=O)OCO3	26%	-15	15%[2.33 µM]	-6%	-12	1%
Cc1ccc(S(=O)(=O)N/N=C2/CC(=O)CC(C)(C)C2)cc1[N+](=O)[O-]	48%	-2	u	-14%	2	-10%
Cc1ccc(Cn2c(SCc3ccc(C(=O)NCCc4ccccc4)cc3)nc3ccncc32)cc1	42%	x	-33%[59 µM]	-20%	x	-8%
CCc1ccc(OCC(=O)NCc2nc(-c3cccc(C)c3)no2)c(Br)c1	30%	x	-2%[59 µM]	-11%	x	-1%
O=C(COC(=O)/C=C/c1cc(Br)ccc1F)NC1CC1	8%[57 µM]	-3	x	-12%	-18	x
O=C(/C=C/c1cccnc1)c1ccccc1O	38%	0	35µM*	0%	x	-26%
CSc1nc(-c2ccccc2)nc(NC(=O)c2ccccc2)c1C(C)=O	20%	-1	-2%	-11%	0	-3%
CCc1nn(CC(=O)NCCCOC)c(=O)c2cc3occc3n12	6%	x	8%[59 µM]	5%	x	-2%
C=CCc1ccccc1OCCCCN1CCCC1	u	-3	u	10µM*	-3	50µM*
COc1ccc2c(c1)C(NC(C)=O)C(=O)N2CCc1ccccc1 (stereo not drawn)	32%	1	-22%	-25%	-10	-12%
